SMILES strings stand for the structures. This is part of a sample that, as a whole, favours compounds with a hit. Of some 79,000 tested, about 15% had one in any assay. A number with no mark means an inactive call. The source made the active and inactive calls. Rule as the data show it: active = growth inhibition above about 70%; inactive = the rest.

Assay [1] in a line: NCI Yeast Anticancer Drug Screen. Data for the rad50 strain (AID 155).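 Also: 0% = growth of vehicle-only cultures of the same strain.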 To be noted: S. cerevisiae rad50 strain growth inhibition, stronger effect = higher value. The gist of the method:
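Compounds were tested on a yeast strain with an engineered DNA damage repair alteration; the reported value is growth inhibition normalised to vehicle treatment.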

The nature of assay [2]: NCI Yeast Anticancer Drug Screen. Data for the mec2-1 strain (AID 157). To be noted: S. cerevisiae mec2-1 strain, stronger effect = higher value. The gist of the method: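 Cells of the genetically defined mec2-1 yeast strain are incubated with test compound. Inhibition of growth is calculated against vehicle-treated controls.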
A short description of assay [3]: NCI Yeast Anticancer Drug Screen. Data for the sgs1 mgt1 strain (AID 161).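 Also: 0% = growth of cultures given vehicle only.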 Conditions: S. cerevisiae sgs1 mgt1 strain, stronger effect = higher value. Put shortly: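 Read-out: growth inhibition vs vehicle controls. Cells: mutant yeast strain deficient in DNA damage repair.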
Assay [4] can be described thus: NCI Yeast Anticancer Drug Screen. Data for the cln2 rad14 strain (AID 165).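 Also: 0% = growth equal to vehicle treated cultures.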 Conditions: S. cerevisiae cln2 rad14 strain, stronger effect = higher value. Put shortly:
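The screen exposed genetically defined yeast (cln2 rad14) to test compounds and scored growth inhibition relative to vehicle-treated controls.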

A short description of assay [5]: NCI Yeast Anticancer Drug Screen. Data for the bub3 strain (AID 167). To be noted: S. cerevisiae bub3 mutant strain, stronger effect = higher value. The gist of the method: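 Growth of a checkpoint-deficient yeast mutant is measured after compound exposure. Values represent inhibition relative to vehicle.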
The nature of assay [6]: NCI Yeast Anticancer Drug Screen. Data for the mlh1 rad18 strain (AID 175). Conditions: S. cerevisiae mlh1 rad18 strain growth inhibition, stronger effect = higher value. Put shortly: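 Compound-treated yeast growth, normalised to vehicle controls. Strain bears defined DNA repair mutations.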
[7] abbreviates: at 5.0 µM (retest, dose inferred, filed as 0.5).
[8] abbreviates: at 50.0 µM (retest, dose inferred, filed as 5.0).

For `CC(CCN)(CCN)[N+](=O)[O-]`, the growth inhibition is 16% in assay [1] (setting [7]); 18% in assay [1] (setting [8]); 8.3% in assay [1] (at 50.0 µM); -1% in assay [2] (setting [7]); -27% in assay [2] (setting [8]); 15.8% in assay [2] (at 50.0 µM). Further, the growth inhibition was -4% in assay [3] (setting [7]); 27% in assay [3] (setting [8]); -13.6% in assay [3] (at 50.0 µM); -25% in assay [4] (setting [7]); -2% in assay [4] (setting [8]); 46.3% in assay [4] (at 50.0 µM). In addition, the growth inhibition is -5% in assay [5] (setting [7]); -1% in assay [5] (setting [8]); 6.9% in assay [5] (at 50.0 µM); 4% in assay [6] (setting [7]); 9% in assay [6] (setting [8]); 15.4% in assay [6] (at 50.0 µM).
Consider `[N-]=[N+]=NC1=CC(=O)c2cccc3cccc1c23`, for which the growth inhibition is 45% in assay [1] (setting [7]); 99% (active) in assay [1] (setting [8]); 80.8% (active) in assay [1] (at 50.0 µM); 31% in assay [2] (setting [7]); 99% (active) in assay [2] (setting [8]); 86.5% (active) in assay [2] (at 50.0 µM). Further, the growth inhibition is 65% in assay [3] (setting [7]); 99% (active) in assay [3] (setting [8]); 87.6% (active) in assay [3] (at 50.0 µM); 47% in assay [4] (setting [7]); 98% (active) in assay [4] (setting [8]); 80.1% (active) in assay [4] (at 50.0 µM). The growth inhibition in assay [5] (setting [7]) was 32%; in assay [5] (setting [8]), 99% (active); in assay [5] (at 50.0 µM), 89% (active); in assay [6] (setting [7]), 72% (active); in assay [6] (setting [8]), 99% (active); in assay [6] (at 50.0 µM), 89.5% (active).
Turning to `O=C1C=CC(=O)N1c1ccc(-c2nc3ccccc3o2)cc1`, the growth inhibition in assay [1] (setting [7]) was 66%; in assay [1] (setting [8]) it was 92% (active); in assay [1] (at 50.0 µM), 86.2% (active); in assay [2] (setting [7]), 70% (active); in assay [2] (setting [8]) it was 91% (active); in assay [2] (at 50.0 µM), 88.9% (active). Moreover, the growth inhibition in assay [3] (setting [7]) is 100% (active); in assay [3] (setting [8]), 96% (active); in assay [3] (at 50.0 µM) it was 91.5% (active); in assay [4] (setting [7]), 81% (active); in assay [4] (setting [8]), 96% (active); in assay [4] (at 50.0 µM), 88% (active). Also, the growth inhibition in assay [5] (setting [7]) was 100% (active); in assay [5] (setting [8]), 87% (active); in assay [5] (at 50.0 µM), 88.5% (active); in assay [6] (setting [7]), 82% (active); in assay [6] (setting [8]), 90% (active); in assay [6] (at 50.0 µM) it was 90% (active).
For `COc1cccc(C2c3cc4c(cc3OC(NNc3ccccc3)C2C)OCO4)c1O` (stereo not given), the growth inhibition in assay [1] (setting [7]) is -8%; in assay [1] (setting [8]) it was 88% (active); in assay [1] (at 50.0 µM), 94% (active); in assay [2] (setting [7]), -5%; in assay [2] (setting [8]), 79% (active); in assay [2] (at 50.0 µM) it was 95.3% (active). Further, the growth inhibition in assay [3] (setting [7]) is 1%; in assay [3] (setting [8]) it was 93% (active); in assay [3] (at 50.0 µM), 95.8% (active); in assay [4] (setting [7]), 19%; in assay [4] (setting [8]) it was 88% (active); in assay [4] (at 50.0 µM), 94.2% (active). Also, the growth inhibition was -8% in assay [5] (setting [7]); 97% (active) in assay [5] (setting [8]); 96.8% (active) in assay [5] (at 50.0 µM); 27% in assay [6] (setting [7]); 91% (active) in assay [6] (setting [8]); 95.7% (active) in assay [6] (at 50.0 µM).
Consider `CN1CCS(=O)(=O)C1=O`, for which the growth inhibition in assay [1] (setting [7]) is 3%; in assay [1] (setting [8]) it was 87% (active); in assay [1] (at 50.0 µM), 90.3% (active); in assay [2] (setting [7]) it was 2%; in assay [2] (setting [8]), 93% (active); in assay [2] (at 50.0 µM), 95.8% (active). For the same molecule, the growth inhibition in assay [3] (setting [7]) is 1%; in assay [3] (setting [8]), 75% (active); in assay [3] (at 50.0 µM), 42.8%; in assay [4] (setting [7]) it was 10%; in assay [4] (setting [8]), 54%; in assay [4] (at 50.0 µM), 86.3% (active). Further, the growth inhibition in assay [5] (setting [7]) was 5%; in assay [5] (setting [8]), 94% (active); in assay [5] (at 50.0 µM), 98% (active); in assay [6] (setting [7]), 1%; in assay [6] (setting [8]) it was 63%; in assay [6] (at 50.0 µM), 93.2% (active).
For the molecule `Cc1ccc(S(=O)(=O)Nc2ccc(C)cc2C)cc1`, the growth inhibition in assay [1] (setting [7]) was -3%; in assay [1] (setting [8]), 96% (active); in assay [1] (at 50.0 µM) it was 85.5% (active); in assay [2] (setting [7]) it was -6%; in assay [2] (setting [8]), 96% (active); in assay [2] (at 50.0 µM) it was 54%. Moreover, the growth inhibition in assay [3] (setting [7]) was -2%; in assay [3] (setting [8]), 97% (active); in assay [3] (at 50.0 µM), 55.4%; in assay [4] (setting [7]), -3%; in assay [4] (setting [8]), 83% (active); in assay [4] (at 50.0 µM) it was 32.8%. In addition, the growth inhibition in assay [5] (setting [7]) is -1%; in assay [5] (setting [8]), 95% (active); in assay [5] (at 50.0 µM), 63.4%; in assay [6] (setting [7]) it was -2%; in assay [6] (setting [8]), 95% (active); in assay [6] (at 50.0 µM), 75.2% (active).
With `CC(C)(N)COB(c1ccccc1)c1ccccc1`, the growth inhibition is 10% in assay [1] (setting [7]); 99% (active) in assay [1] (setting [8]); 99.7% (active) in assay [1] (at 50.0 µM); -5% in assay [2] (setting [7]); 99% (active) in assay [2] (setting [8]); 99.8% (active) in assay [2] (at 50.0 µM). Moreover, the growth inhibition in assay [3] (setting [7]) was -1%; in assay [3] (setting [8]), 99% (active); in assay [3] (at 50.0 µM), 99.8% (active); in assay [4] (setting [7]), 0%; in assay [4] (setting [8]), 99% (active); in assay [4] (at 50.0 µM), 99.5% (active). Further, the growth inhibition in assay [5] (setting [7]) is -4%; in assay [5] (setting [8]), 98% (active); in assay [5] (at 50.0 µM), 99.8% (active); in assay [6] (setting [7]), -7%; in assay [6] (setting [8]) it was 99% (active); in assay [6] (at 50.0 µM), 99.5% (active).
As to `Cc1cccc(N=Nc2ccc(O)cc2)c1`, the growth inhibition in assay [1] (setting [7]) was -152%; in assay [1] (setting [8]), 98% (active); in assay [1] (at 50.0 µM), 99.6% (active); in assay [2] (setting [7]), -58%; in assay [2] (setting [8]), 98% (active); in assay [2] (at 50.0 µM), 99.5% (active). Also, the growth inhibition in assay [3] (setting [7]) was -71%; in assay [3] (setting [8]) it was 98% (active); in assay [3] (at 50.0 µM), 99.4% (active); in assay [4] (setting [7]), -71%; in assay [4] (setting [8]) it was 98% (active); in assay [4] (at 50.0 µM) it was 98.6% (active). For the same molecule, the growth inhibition in assay [5] (setting [7]) is -72%; in assay [5] (setting [8]), 97% (active); in assay [5] (at 50.0 µM), 98.5% (active); in assay [6] (setting [7]) it was -154%; in assay [6] (setting [8]), 98% (active); in assay [6] (at 50.0 µM), 99.3% (active).
Regarding `CC[N-]c1nncs1.CC[N-]c1nncs1.CC[N-]c1nncs1.CC[N-]c1nncs1.[Cl][Rh][Cl]`, the growth inhibition in assay [1] (setting [7]) is -8%; in assay [1] (setting [8]), 95% (active); in assay [1] (at 50.0 µM), 97.7% (active); in assay [2] (setting [7]), 43%; in assay [2] (setting [8]) it was 74% (active); in assay [2] (at 50.0 µM), 97.8% (active). The growth inhibition in assay [3] (setting [7]) was 11%; in assay [3] (setting [8]), 93% (active); in assay [3] (at 50.0 µM), 98.5% (active); in assay [4] (setting [7]), 0%; in assay [4] (setting [8]) it was 77% (active); in assay [4] (at 50.0 µM), 91% (active). In addition, the growth inhibition in assay [5] (setting [7]) was -4%; in assay [5] (setting [8]), 77% (active); in assay [5] (at 50.0 µM) it was 95.6% (active); in assay [6] (setting [7]), 15%; in assay [6] (setting [8]) it was 95% (active); in assay [6] (at 50.0 µM), 97.6% (active).
As for `CC1CCCC(C(O)(C(=O)O)C2CCCC(C)C2)C1` (stereo not given), the growth inhibition in assay [1] (setting [7]) was 15%; in assay [1] (setting [8]), 72% (active); in assay [1] (at 50.0 µM) it was 66.3%; in assay [2] (setting [7]), 29%; in assay [2] (setting [8]), 81% (active); in assay [2] (at 50.0 µM) it was 43%. Also, the growth inhibition in assay [3] (setting [7]) was 8%; in assay [3] (setting [8]) it was 70% (active); in assay [3] (at 50.0 µM), 56.5%; in assay [4] (setting [7]) it was 68%; in assay [4] (setting [8]), 98% (active); in assay [4] (at 50.0 µM), 33.2%. For the same molecule, the growth inhibition in assay [5] (setting [7]) was 14%; in assay [5] (setting [8]) it was 97% (active); in assay [5] (at 50.0 µM), 25.4%; in assay [6] (setting [7]) it was 15%; in assay [6] (setting [8]), 79% (active); in assay [6] (at 50.0 µM), 69.7%.

(Values after PubChem BioAssay (NCI).)
